Rows were chosen to be rich in hits. Some 21% of all compounds tested hit in one or more screens of this group.
VP16 counter – Gal4-VP16 reporter inhibition counter-screen; Drosophila S2 Gal4-VP16 UAS-luciferase, luminescence, 20 h; 3.5% of 310,000 active; AID 2546; Potency, µM (top dose mostly 53.6 µM), for inactives: top-dose activity, negative = inhibition, actives largely listed as inhibitors;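 note: Gal4-VP16 expression switched on by copper sulfate through the metallothionein promoter; potency is the fitted concentration of half-maximal effect; nearly all actives have a fitted effect of over 50% in size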
IL1B secr inh – blocks inflammasome-driven IL-1 beta release; THP-1 LPS/ATP IL-1B secretion, AlphaLISA, 16 h; hits give low values; activity change, % at 57.5 µM; 4.7% of 360,000 active; in the data active = activity change below about -50%; inconclusive = mostly about -30% to -49%
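THP-1 cells pretreated 1 hr with compounds (up to 57.5 uM final), then stimulated with LPS (250 ng/mL final) plus ATP (1.25 mM final); secreted IL-1B measured by AlphaLISA after 16 hr, decreased signal indicating inhibition.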
ELG1 repair inh – inhibitors of ELG1-dependent DNA repair in HEK293T cells | AID 504467 | 2.3% of 330,000 active | HEK293T ELG1-luciferase reporter, luminescence, 16 h; DNA damage induced by 5-fluorouridine | Potency, µM (highest dose often 46.1 µM), without a hit: at the highest dose activity change, negative = inhibition, hits mostly inhibitors; note: potency is the fitted concentration of half-maximal effect; nearly all actives have a fitted effect of over 55% in size
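HEK293T cells expressing luciferase-tagged ELG1 (2,000/well) received 5-Fluorouridine plus compound or DMSO for 16 hr at 37 °C. Luciferase was read by ONE-Glo luminescence after 30 min at room temperature.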
TDP1 cell noCPT – qHTS for Inhibitors of human tyrosyl-DNA phosphodiesterase 1 (TDP1): qHTS in cells in absence of CPT | DT40 Tdp1-/- hTDP1 cells, no CPT, ATP luminescence, 48 h | Potency, µM (titrated, usually from 46.2 µM), for inactives: at the top dose activity change, negative = growth inhibition, actives largely listed as inhibitors | 15% of 420,000 active | AID 686978, 2013; note: potency is the fitted concentration of half-maximal effect; nearly all actives have a fitted effect of over 55% in size
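Camptothecin absent (DMSO only). Human TDP1-complemented DT40 knockout cells, 400 cells/well, 37 °C for minimum 48 hr; ATP measured via CellTiter-Glo, 30 min dark incubation, luminescence.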
RORgamma inh – ROR gamma (mouse) transcription inhibition; P51450; Drosophila S2 Gal4-RORgamma UAS-luciferase reporter, 20 h; Potency, µM (series often up to 53.6 µM), for the others: at the top dose activity change, negative = inhibition, usual class: inhibitors; 5.4% of 310,000 active; note: potency is the fitted concentration of half-maximal effect; nearly all actives have a fitted effect of over 60% in size
Target sequence (P51450 whole entry, looked up, the tested form may be a part): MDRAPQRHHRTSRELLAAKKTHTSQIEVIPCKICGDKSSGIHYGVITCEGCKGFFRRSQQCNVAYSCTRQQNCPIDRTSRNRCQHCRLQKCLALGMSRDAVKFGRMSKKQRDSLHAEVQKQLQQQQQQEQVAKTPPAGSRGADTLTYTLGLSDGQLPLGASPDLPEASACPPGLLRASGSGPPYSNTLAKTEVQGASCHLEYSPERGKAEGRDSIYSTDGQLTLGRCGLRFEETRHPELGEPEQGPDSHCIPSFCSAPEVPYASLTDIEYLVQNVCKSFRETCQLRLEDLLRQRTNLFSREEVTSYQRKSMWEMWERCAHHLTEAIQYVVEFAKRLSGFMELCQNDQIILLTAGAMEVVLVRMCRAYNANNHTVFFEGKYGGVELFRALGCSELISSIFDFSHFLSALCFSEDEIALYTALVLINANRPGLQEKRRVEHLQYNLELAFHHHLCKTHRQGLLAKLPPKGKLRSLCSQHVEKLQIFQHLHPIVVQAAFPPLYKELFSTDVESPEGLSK
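Compounds are pin-transferred onto Drosophila Schneider cells expressing a copper-inducible Gal4–ROR gamma transactivation domain fusion. After 1 hr, copper sulfate is added to 700 uM final; luciferase is read 20 hr later.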
DT40 TDP1 CPT – growth inhibition of DT40 Tdp1-/-;hTDP1 cells with camptothecin (screen for TDP1 inhibitors). AID 686979. chicken DT40 Tdp1-/-;hTDP1 cells + 20 nM CPT, ATP luminescence, 48 h. 12% of 420,000 active. Potency, µM (top dose mostly 46.2 µM), for the others: top-dose activity change, negative = growth inhibition, usual class: inhibitors; note: potency is the fitted concentration of half-maximal effect; nearly all actives have a fitted effect of over 55% in size
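Chicken DT40 Tdp1-/- cells complemented with human TDP1, 400 cells/well, exposed to compounds plus 20 nM camptothecin for at least 48 h at 37 C; viability read as ATP content by CellTiter-Glo luminescence.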
Numbers without * were called inactive; [ ] = dose if it differs, or a comment. Unless noted, calls come from the whole dose curve; as a rule, active = well fitted curve in the direction sought with a large enough effect; inconclusive = small, poorly fitted or top-dose-only effect, or another doubt; inactive = no such curve, though single readings can be large; an effect the other way counts as inactive or inconclusive. % is set by controls: 0 for no effect and ±100 for the full control effect.

Results for COc1ccc(N2CC(C)Cn3c2nc2c3c(=O)n(Cc3ccc(F)cc3)c(=O)n2C)c(OC)c1 (stereo not drawn) ?
VP16 counter: -3.6%; IL1B secr inh: -5.1; ELG1 repair inh: 16.4µM*; TDP1 cell noCPT: inconclusive; RORgamma inh: 42.2%; DT40 TDP1 CPT: inconclusive

How did Cc1ccc(C(CC(=O)Nc2ccc(C)cc2C)N2Cc3ccccc3C2=O)cc1 (stereo not drawn) do in these assays?
TDP1 cell noCPT: 18.4µM*; DT40 TDP1 CPT: 16.4µM*

What do the screens show for `COc1ccc(CNC(c2ccccc2)c2ccc(Cl)cc2)cc1` (stereo not drawn)?
VP16 counter: 6.5%; IL1B secr inh: 30.9; ELG1 repair inh: 8.1%; TDP1 cell noCPT: 16.4µM*; RORgamma inh: 19.8%; DT40 TDP1 CPT: inconclusive

What do the screens show for `O=C(CSc1ccc(Cl)cc1)N1CCC(c2nc3ccccc3s2)CC1`?
VP16 counter: 2.6%; IL1B secr inh: -1.6; ELG1 repair inh: inconclusive; TDP1 cell noCPT: inconclusive; RORgamma inh: 17.6%; DT40 TDP1 CPT: 25.9µM*

How did COC(=O)C1CCCCN1C(=O)c1cc(COc2cccc3cnccc23)on1 (stereo not drawn) do in these assays?
VP16 counter: inconclusive; ELG1 repair inh: 1.46µM*; RORgamma inh: -28.6%

What do the screens show for `O=C(CN1C(=O)CCOc2ccccc21)Nc1ccc(Cl)c(S(=O)(=O)N2CCOCC2)c1`?
IL1B secr inh: -14.5; ELG1 repair inh: -16.5%; TDP1 cell noCPT: inconclusive; DT40 TDP1 CPT: -26.9%

How did O=c1cc(-c2cccc(F)c2)[nH]c2ccc(Cl)cc12 do in these assays?
VP16 counter: -11.9%[96.6 µM]; RORgamma inh: inconclusive

Results for O=[N+]([O-])c1ccc(S(=O)(=O)Nc2ccncc2)cc1 ?
VP16 counter: 14.9%; IL1B secr inh: -7.4; ELG1 repair inh: 14.4%; TDP1 cell noCPT: 7.3%; RORgamma inh: -3.5%[1.91 µM]; DT40 TDP1 CPT: 8.8%

Results for CCCCC(=O)NC(=S)Nc1ccccc1N1CCCCC1 ?
VP16 counter: 8.91µM*; IL1B secr inh: 11.1; ELG1 repair inh: -0.9%; TDP1 cell noCPT: inconclusive; RORgamma inh: 4.47µM*; DT40 TDP1 CPT: -13.1%

Results for Cn1c(=O)c2c(nc(NCc3ccco3)n2Cc2ccc(Cl)cc2Cl)n(C)c1=O ?
VP16 counter: 6.31µM*; IL1B secr inh: 33.9; ELG1 repair inh: inconclusive; TDP1 cell noCPT: 10.3µM*; RORgamma inh: inconclusive; DT40 TDP1 CPT: 11.6µM*

What do the screens show for `CCN1CCN(Cc2ccc(NC(=O)c3ccc(C)c(NC(=O)c4cncc(-c5cccs5)c4)c3)cc2C(F)(F)F)CC1`?
IL1B secr inh: -110.0*; TDP1 cell noCPT: 1.64µM*; DT40 TDP1 CPT: 2.31µM*

What do the screens show for `Cc1cccc(-c2cnc3cccnn23)c1`?
IL1B secr inh: -9.3; TDP1 cell noCPT: inconclusive; DT40 TDP1 CPT: inconclusive

How did CC(C)C[C@@H](CN1CCCC1CN1C(=S)NC[C@@H]1Cc1ccc(O)cc1)N1C[C@H](Cc2ccc(O)cc2)N(CC2CCCCCC2)C1=S (stereo partly drawn) do in these assays?
IL1B secr inh: -82.7*; TDP1 cell noCPT: 8.2µM*; DT40 TDP1 CPT: 14.6µM*

How did CC(=O)N1CCc2c(sc3c2c(=O)n(-c2ccccc2)c(=O)n3CC(=O)c2ccccc2)C1 do in these assays?
TDP1 cell noCPT: -29.4%; DT40 TDP1 CPT: 25.2%

How did CCc1cccc(C)c1NC(=O)c1cc(S(=O)(=O)N(C)Cc2ccccc2)ccc1F do in these assays?
TDP1 cell noCPT: 8.2µM*; DT40 TDP1 CPT: 29.1µM*

What do the screens show for `COC(=O)c1cc(NC(=O)c2cc(-c3ccc(OC)cc3)oc2C(F)(F)F)ccc1N1CCOCC1`?
VP16 counter: inconclusive; IL1B secr inh: -14.4; ELG1 repair inh: 23.1µM*; TDP1 cell noCPT: inconclusive; RORgamma inh: -38.4%; DT40 TDP1 CPT: inconclusive

How did CCN(CC(=O)Nc1c(F)cccc1F)C(=O)Cc1ccc(S(=O)(=O)N2CCOCC2)s1 do in these assays?
IL1B secr inh: 5.7; ELG1 repair inh: 29.7%; TDP1 cell noCPT: 0.5%; DT40 TDP1 CPT: 2.3%

Results for O=C1CN(C(=O)COc2ccc(Cl)c(Cl)c2)c2ccccc2N1 ?
IL1B secr inh: -3.0; ELG1 repair inh: inconclusive; TDP1 cell noCPT: -20.5%; DT40 TDP1 CPT: -10.3%

What do the screens show for `c1cncc(-c2nc(N3CCCCCC3)c3ccccc3n2)c1`?
VP16 counter: inconclusive; IL1B secr inh: -20.6; ELG1 repair inh: inconclusive; TDP1 cell noCPT: inconclusive; RORgamma inh: 11.2µM*; DT40 TDP1 CPT: inconclusive

Results for CC(C)(CSc1ncccn1)NS(=O)(=O)c1ccccc1 ?
VP16 counter: -2.5%; IL1B secr inh: -2.4; ELG1 repair inh: -10.6%; TDP1 cell noCPT: -9.5%; RORgamma inh: -27.4%; DT40 TDP1 CPT: -3.0%

Results for COc1ccc(CCNC(=O)c2cc3n(n2)CCCN(Cc2ccc(C)cc2)C3=O)cc1OC ?
TDP1 cell noCPT: 20.6µM*; DT40 TDP1 CPT: inconclusive

What do the screens show for `Cc1cc(S(=O)(=O)N2CCOCC2)ccc1OCC(=O)Nc1ccc(F)cc1`?
VP16 counter: -3.4%; IL1B secr inh: -10.6; ELG1 repair inh: 2.9%; TDP1 cell noCPT: -28.2%; RORgamma inh: 5.5%; DT40 TDP1 CPT: 14.3%

How did CCOc1ccccc1NC(=O)c1sc2nc(C)nc(N3CCOCC3)c2c1C do in these assays?
VP16 counter: -3.9%; IL1B secr inh: 15.1; ELG1 repair inh: 3.2%; TDP1 cell noCPT: inconclusive; RORgamma inh: -12.9%; DT40 TDP1 CPT: 4.8%

What do the screens show for `O=C(Nc1ccc(S(=O)(=O)N2CCN(c3ccccc3)CC2)cc1)c1cccs1`?
VP16 counter: -10.6%; IL1B secr inh: inconclusive; ELG1 repair inh: 11.6µM*; TDP1 cell noCPT: inconclusive; RORgamma inh: inconclusive; DT40 TDP1 CPT: 1.2%

Results for COc1ccc(OC)c(-c2nc(CN3CCN(C(=O)c4ccco4)CC3)c(C)o2)c1 ?
VP16 counter: 3.2%; IL1B secr inh: -3.5; ELG1 repair inh: -3.5%; TDP1 cell noCPT: inconclusive; RORgamma inh: -17.2%; DT40 TDP1 CPT: -18.0%

Results for CCc1nc(SC)ncc1C(=O)N1CCN(c2cc(Cl)ccc2C)CC1 ?
TDP1 cell noCPT: 20.6µM*; DT40 TDP1 CPT: inconclusive
